CRFBP-R2 block = antagonists of CRF-BP/CRF-R2 complex, primary screen, cell-based, HEK293, calcium dye fluorescence, uHTS | inhibition, % at 11.8 µM | AID 588475, 2011 | 0.59% of 350,000 active | CRF-induced calcium fluorescence;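 active = inhibition of the ligand-induced calcium signal above about 50% at the single tested concentration, limit read from the data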
Keap1-Nrf2 PPI = Keap1-Nrf2 protein-protein interaction inhibitors, primary screen, biochemical, fluorescence polarization, single point; Keap1 Kelch-Nrf2 peptide fluorescence polarization, 1536-well; inhibition, % at 9.4 µM; 0.15% of 340,000 active; AID 504523, 2011; in the data active = inhibition above about 12%;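 note: human Keap1 Kelch domain with fluorescein labeled Nrf2 9mer peptide probe; 0% = neutral control wells and 100% = peptide positive control; higher means more block of Keap1 binding to Nrf2 peptide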
Target sequence (Q14145 whole entry, looked up, the tested form may be a part): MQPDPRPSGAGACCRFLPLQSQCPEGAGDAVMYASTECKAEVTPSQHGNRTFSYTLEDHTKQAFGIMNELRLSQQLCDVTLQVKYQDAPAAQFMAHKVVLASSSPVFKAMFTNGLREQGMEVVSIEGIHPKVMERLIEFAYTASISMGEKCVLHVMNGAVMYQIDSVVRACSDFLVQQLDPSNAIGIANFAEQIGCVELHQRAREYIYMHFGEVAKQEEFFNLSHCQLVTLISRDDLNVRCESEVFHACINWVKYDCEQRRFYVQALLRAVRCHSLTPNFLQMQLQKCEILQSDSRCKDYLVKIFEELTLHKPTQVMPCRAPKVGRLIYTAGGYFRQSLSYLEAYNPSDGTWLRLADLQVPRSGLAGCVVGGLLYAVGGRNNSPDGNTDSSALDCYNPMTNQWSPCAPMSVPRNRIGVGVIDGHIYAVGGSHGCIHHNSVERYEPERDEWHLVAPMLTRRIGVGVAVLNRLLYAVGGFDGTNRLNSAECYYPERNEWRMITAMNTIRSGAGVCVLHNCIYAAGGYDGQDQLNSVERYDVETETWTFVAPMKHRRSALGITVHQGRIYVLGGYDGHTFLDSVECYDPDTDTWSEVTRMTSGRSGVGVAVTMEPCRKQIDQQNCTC
CRFBP-R2 agonist = agonists of CRF-BP/CRF-R2 complex, primary screen, cell-based, HEK293, calcium dye fluorescence, uHTS; 0.46% of 350,000 active; calcium dye fluorescence (FLIPR); percent of saturating CRF peptide response; CRF-binding protein / CRF receptor 2 complex (human); activation, % at 13.2 µM; AID 588473, 2011;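 active = activation of at least 50%, plus an integration ratio under a set limit after plate pattern correction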;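 note: plate controls were neutral control wells without compound for no effect and CRF at EC100 for full effect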
RTF Ca sens inh = cardiac RTF calcium sensitivity inhibitors, primary screen, biochemical, IANBD-TnC fluorescence, EC70 calcium; inhibition, % at 7.15 µM; 0.12% of 340,000 active; IANBD-labeled cardiac RTF, Ca2+ fluorescence;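 active = inhibition above the mean inhibition of all tested compounds plus 3 SD, cut at about 17% in these data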;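 note: assay run at fixed EC70 calcium of 1.6 mM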
cardiac RTF act = cardiac RTF calcium sensitivity activators, primary screen, biochemical, IANBD-TnC fluorescence, EC20 calcium; Troponin I, cardiac muscle (Homo sapiens) + Troponin T, cardiac muscle (Homo sapiens) + …; IANBD-labeled TnC RTF fluorescence at EC20 calcium; 0% EC20 calcium, 100% full calcium; activation, % at 7.2 µM; 0.24% of 340,000 active;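 active = activation above the mean over all tested compounds plus 3 SD, cut at about 30% in these data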;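 note: rise in fluorescence read as greater calcium sensitivity of cardiac thin filaments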
LANA DNA inh = inhibitors of KSHV C-LANA binding to DNA, primary screen, biochemical, fluorescence polarization, FAM-LBS DNA, MBP-C-LANA, single point; inhibition, % at 9 µM; Kaposi's sarcoma herpesvirus LANA C-terminal domain (residues 932-1162) DNA binding; 0.078% of 340,000 active; AID 504423, 2011;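 active = highest replicate inhibition at or above 60% at 9 µM, even if other replicates fall short; inactive = all replicates below 60% inhibition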;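 note: 0% = neutral control wells and 100% = 4 µM acridine orange control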
* marks the source's active call; other numbers are inactive results. Shown are actives, neighbours in structure and some others; about 1.3% of the full set was active somewhere.

For COc1ccc(Cn2c(-c3ccco3)nc3c(c(=O)c4ccccc4n3C)c2=O)cc1 the results were CRFBP-R2 block 72*, Keap1-Nrf2 PPI 0, CRFBP-R2 agonist -4, RTF Ca sens inh 0, cardiac RTF act 7 and LANA DNA inh 0.
`COc1ccccc1/C=C1\SC(=S)N(CCC(=O)Nc2ccc(C(=O)O)c(O)c2)C1=O` gave CRFBP-R2 block -13, Keap1-Nrf2 PPI -2, CRFBP-R2 agonist 5, RTF Ca sens inh 2, cardiac RTF act 1 and LANA DNA inh 10.
CCCC(=O)NC(=S)Nc1ccc(S(=O)(=O)Nc2ccc(OCC)cc2)cc1 was read as CRFBP-R2 block -109, Keap1-Nrf2 PPI -3, CRFBP-R2 agonist 55*, RTF Ca sens inh -4, cardiac RTF act -16 and LANA DNA inh 0.
`CC(C)=CCC/C(C)=C/Cc1c(O)ccc(C(=O)/C=C/c2ccc(O)cc2)c1O` gave CRFBP-R2 block -15, Keap1-Nrf2 PPI -2, CRFBP-R2 agonist 2, RTF Ca sens inh -8, cardiac RTF act 19 and LANA DNA inh 0.
For COc1ccccc1C(=O)NC(=S)NNC(=O)c1sc2ccccc2c1Cl the results were CRFBP-R2 block -254, Keap1-Nrf2 PPI -2, CRFBP-R2 agonist 251*, RTF Ca sens inh -6, cardiac RTF act -3 and LANA DNA inh 3.
For CCOC(=O)c1[nH]c2ccccc2c1NC(=O)Nc1ccc(OC)cc1 the results were CRFBP-R2 block 85*, Keap1-Nrf2 PPI -4, CRFBP-R2 agonist -8, RTF Ca sens inh 1, cardiac RTF act 6 and LANA DNA inh 1.
Screening Cc1ccc(-n2c3nc(=O)[nH]c(=O)c-3cc3cc([N+](=O)[O-])ccc32)cc1C returned CRFBP-R2 block -73, Keap1-Nrf2 PPI -3, CRFBP-R2 agonist 58*, RTF Ca sens inh 2, cardiac RTF act -1 and LANA DNA inh -1.
Screening CCOC(=O)c1ccc(/C=C2/C=C(c3ccccc3)N(c3ccc(Cl)c(C(=O)O)c3)C2=O)cc1 returned CRFBP-R2 block -171, Keap1-Nrf2 PPI -74, CRFBP-R2 agonist 96*, RTF Ca sens inh -14, cardiac RTF act 11 and LANA DNA inh -4.
Screening CC(/C=C1\SC(=S)N(CCC(=O)Nc2cccc(C(=O)O)c2)C1=O)=C\c1ccccc1 returned CRFBP-R2 block 10, Keap1-Nrf2 PPI 3, CRFBP-R2 agonist 2, RTF Ca sens inh -6, cardiac RTF act -1 and LANA DNA inh 16.
COc1ccc(C(=O)N/C(=C\c2cn(S(=O)(=O)N(C)C)c3ccccc23)C(=O)NCCCn2ccnc2)cc1 was read as CRFBP-R2 block -11, Keap1-Nrf2 PPI -3, CRFBP-R2 agonist -1, RTF Ca sens inh 4, cardiac RTF act -13 and LANA DNA inh 0.
For CCCCNc1ccc2c3c(cccc13)C(=O)N(CCCC)C2=O the results were CRFBP-R2 block -132, Keap1-Nrf2 PPI 10, CRFBP-R2 agonist 194*, RTF Ca sens inh inactive, cardiac RTF act active and LANA DNA inh 27.
For CCOC(=O)c1sc(=NC(=O)c2ccc(Cl)s2)n(C)c1C the results were CRFBP-R2 block 114*, Keap1-Nrf2 PPI -2, CRFBP-R2 agonist -1, RTF Ca sens inh -3, cardiac RTF act -1 and LANA DNA inh -1.
Screening O=C(Nn1cnc2ccccc2c1=O)c1ccc(Br)cc1 returned CRFBP-R2 block 0, Keap1-Nrf2 PPI 6, CRFBP-R2 agonist -2, RTF Ca sens inh -5, cardiac RTF act -4 and LANA DNA inh 0.
For O=C(Cn1sc2ccccc2c1=O)Nc1ccc(Cl)cc1 the results were CRFBP-R2 block 3 and CRFBP-R2 agonist 2.
Cc1cc(C)cc(Nc2c(F)c(F)c(F)c(F)c2C(=O)O)c1 was read as CRFBP-R2 block 52*, Keap1-Nrf2 PPI -1, CRFBP-R2 agonist -2 and LANA DNA inh 1.
Screening O=C1CC(N(Cc2ccco2)C(=O)Nc2ccc(F)cc2)C(=O)N1c1ccc(F)cc1 (centres undefined) returned CRFBP-R2 block -3, Keap1-Nrf2 PPI -3, CRFBP-R2 agonist 0, RTF Ca sens inh 1, cardiac RTF act 0 and LANA DNA inh -1.
`C#CCSc1nsc(SCC#C)c1C#N` gave CRFBP-R2 block 13, Keap1-Nrf2 PPI -3, CRFBP-R2 agonist -2, RTF Ca sens inh 2, cardiac RTF act 6 and LANA DNA inh 0.
Screening O=C(N/N=C/c1cc2c(cc1Br)OCO2)c1c[nH]c2ccccc12 returned CRFBP-R2 block -1, Keap1-Nrf2 PPI 4, CRFBP-R2 agonist -2, RTF Ca sens inh 0, cardiac RTF act -7 and LANA DNA inh 0.
CCc1cc(C(=O)c2ccccc2OC)c(N)s1 was read as CRFBP-R2 block -5, Keap1-Nrf2 PPI -3, CRFBP-R2 agonist -4, RTF Ca sens inh -3, cardiac RTF act -6 and LANA DNA inh 0.
For O=C(NNc1ccccc1Br)C(=O)n1ccc2ccccc21 the results were CRFBP-R2 block 17, Keap1-Nrf2 PPI 4, CRFBP-R2 agonist -4, RTF Ca sens inh -14, cardiac RTF act -1 and LANA DNA inh 0.
CCOC(=O)N1CCN(C(=O)CSc2nnc(CNC(=O)c3ccccc3F)o2)CC1 was read as CRFBP-R2 block 57*, Keap1-Nrf2 PPI 1, CRFBP-R2 agonist -4, RTF Ca sens inh -2, cardiac RTF act -4 and LANA DNA inh 1.
C/C(=C\c1ccccc1)CN1CCC(C(=O)N2CCC(C)CC2)CC1 was read as CRFBP-R2 block 0, Keap1-Nrf2 PPI -1, CRFBP-R2 agonist 0, RTF Ca sens inh -4, cardiac RTF act 3 and LANA DNA inh 0.
CN(C)CCNC(=O)C(=O)c1c(-c2ccccc2)cc2ccccn12 was read as CRFBP-R2 block 65*, Keap1-Nrf2 PPI 2, CRFBP-R2 agonist -3, RTF Ca sens inh -5, cardiac RTF act 0 and LANA DNA inh 1.
Screening CC(=O)Oc1ccccc1C(=O)Nc1ccccc1 returned CRFBP-R2 block 1, Keap1-Nrf2 PPI -2, CRFBP-R2 agonist -2, RTF Ca sens inh -6, cardiac RTF act -5 and LANA DNA inh -2.
Screening COc1cc(/C=C/C(O)=C/C(=O)/C=C/c2ccc(O)cc2)ccc1O returned CRFBP-R2 block -60, Keap1-Nrf2 PPI -42, CRFBP-R2 agonist 113*, RTF Ca sens inh -99, cardiac RTF act 28 and LANA DNA inh -1.
